# High-throughput results as filed in PubChem BioAssay.
# Pf Dd2 growth = qHTS Primary assay for Inhibitors of Plasmodium falciparum Dd2 growth in vitro | Potency, µM (doses to about 28.9 µM), inactives show top-dose activity, negative = inhibition, actives largely listed as inhibitors | P. falciparum Dd2 growth, SYBR Green, 72 h | AID 1347417, 2020 | actives 4.3% (n = 120,000); active means well fitted inhibition curve with a large enough effect;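 further: plate controls were DMSO vehicle for no effect and reference drug for full effect; nearly all actives have a fitted effect of over 65% in size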
#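 Readout: SYBR Green fluorescence, 485 nm excitation, 535 nm emission, after ~16 h lysis at 37C. Before that, Dd2-infected red cells (2.5% hematocrit) grew 72 h with compound, 29 uM top final concentration.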
# The depositor's hits bear a star; i = inactive; [ ] = remark or other dose. Many of the other results were omitted from the sample, so hits are more common in it than they were. Potency means the concentration at half of the fitted maximal effect.
SMILES,Pf Dd2 growth
Cn1c(CN2CCCCC2)nc2cc(NC(=O)c3cccc(Br)c3)ccc21,-9%
O=C(NCCc1cccs1)c1ccc(Cn2c(SCc3ccccc3)nc3cccnc32)cc1,11µM*
COc1cccc([C@@H]2CCN(Cc3[nH]c4ccccc4c3C)C[C@H]2O)c1,0.89µM*
Cc1noc(-c2ccn3c(CNC(=O)c4cccc(Cl)c4)nnc3c2)n1,i
Cc1nnc2n1CCC(N(C)C(=O)c1ccc3c(c1)OCO3)CC2 (stereo not given),2%
Cc1ccccc1Cn1c(CN2CCCC(C)C2)nc2c1c(=O)n(C)c(=O)n2C (stereo not given),9%
COc1ccc(CNC(=O)[C@@H]2CCC[C@@H](NC(=O)C3CCOCC3)CN(C)C(=O)C2)cc1,0%
Cc1ccccc1C(=O)NC1CCN(c2cc(-c3ccc(Cl)cc3)[nH]n2)C1 (stereo not given),i
O=C1CC(c2ccccc2)N(C(=O)CNC(=O)c2cc(-c3ccc(F)cc3)n[nH]2)CCCCCN1 (stereo not given),i
O=c1c2cn[nH]c2nc(SCc2cccc(Br)c2)n1-c1ccc(Cl)cc1,9%
Cc1cccc(C(=O)N2CCc3cc(CNC(=O)c4ccc(Br)o4)ccc32)c1,1.3µM*
CC(=O)C1=C(c2cccc([N+](=O)[O-])c2)N(C(C)=O)n2c(nnc2-c2ccc(C)cc2)S1,15%
COCCCNC(=O)c1ccc2c(c1)n(Cc1cccc(F)c1)c(=O)c1ccnn12,-15%
CC(=O)N1CCC2(CC1)CN(C(=O)NC(C)C)Cc1ccccc1O2,9%
CC(NC(=O)COc1ccccc1)C(=O)N1CCN(c2ccccn2)CC1 (stereo not given),i
CC1=C[C@@H](CC#N)[C@H](C(C)C)C[C@H]1CC(=O)N1CCN(c2ncccn2)CC1,i
C=CCn1cc2c3c(cccc31)[C@H](CC(C)C)N[C@H](C(=O)NCCN(C)C)C2,-3%[44.1 µM]
CCCC1C=CCN1C(=O)c1coc(CN2CCN(c3ccccc3F)CC2)n1 (stereo not given),-10%
Cc1ccc(N2CCC(N[C@@H]3CC[C@@H](N)C3)CC2)cc1Cl,13µM*
O=[S+]([O-])(c1ccccc1)N1CC2(COCCN(Cc3ccncc3)C2)C1,22%[44.1 µM]
Cc1cccc(CNC(=O)c2ccc3c(c2)c(C)c(C)n3Cc2ccccc2)c1,-3%
Cc1noc(/C=C/c2cccs2)c1S(=O)(=O)N1CCC(C(=O)NCc2ccc(Cl)cc2)CC1,i
COc1ccc(C2Cn3nnc(C(=O)N4CCN(C(=O)Cc5cccc(F)c5)CC4)c3CO2)cc1 (stereo not given),-19%
COCCCN1CC2(CCN(C(=O)C(=O)c3cccn3C)CC2)CC1=O,8%
O=C(NCc1cccc2[nH]ccc12)C1CCCN(C2CCN(C(=O)C3CC3)CC2)C1 (stereo not given),-6%
SMILES,Pf Dd2 growth
Cc1cccc(NC(=O)c2c(NC(=O)C(F)(F)F)sc3c2CCCCC3)c1,4.5µM*
C[C@@H]1C(=O)O[C@H]2[C@H]1CC[C@@]1(C)Cc3sc(NC(=O)c4ccncc4)nc3[C@@H](C)[C@H]21,i
O=c1oc2ccc(Br)cc2cc1-c1csc(-c2ccccc2)n1,23%
Cc1noc(-c2cccc(OC3CN(C(=O)c4sccc4C)C3)c2)n1,1%[5.79 µM]
O=C(c1cccnc1)N1CCCC1c1nc(CCOCC2CC2)no1 (stereo not given),-25%
C[C@H]1CCCN1C(=O)c1nnc(COc2ccc(Cl)cc2)n1-c1ccccc1,-12%[44.1 µM]
COC1CCN(C(=O)c2cnc3c(c2)N(Cc2ccccc2)CCC3)CC1,-9%[44.1 µM]
Cc1cnc(C(=O)N2CCC3(CC2)CC(N(Cc2ccc(F)cc2)C2CC2)CCO3)cn1 (stereo not given),-6%
O=C(NC1CCCCC1)N1Cc2[nH]cnc2C[C@H]1c1nc(-c2ccncc2)no1,13µM*
O=C(Nc1ccc(Cl)cc1)c1cc2c(-c3ccccc3)nn(-c3ccccc3)c2s1,1.1µM*
O=c1c2oc3ccccc3c2n(Cc2ccccc2F)c(=O)n1Cc1ccc2c(c1)OCO2,-7%
Cc1ccc2nc(CO[C@H]3CN(Cc4ccc(C(F)(F)F)cc4)C[C@H]3F)[nH]c2c1,8.9µM*
CCCCN1C(=O)C(O)(c2c(C)[nH]c3ccccc23)c2ccccc21 (stereo not given),-9%
O=C(c1cc(F)ccc1F)N1CCCC(Cc2nc(C3CCOCC3)no2)C1 (stereo not given),10%
CNc1ncccc1C(=O)N1CCC(O)(c2ccc(C)cn2)CC1,-4%
COc1ccc2c(c1)c(=O)c(S(=O)(=O)c1ccccc1)cn2CC(=O)Nc1ccc2c(c1)OCO2,-2%
COCCNc1ncc(-c2cccc(N[S+](C)(=O)[O-])c2)c2c1OCC2,10%[44.1 µM]
